Experimental data: publication PMC10726135, “HNF4α isoforms regulate the circadian balance between carbohydrate and lipid metabolism in the liver”
The full ranking holds about 18,000 sequences; the median of “log2 normalized intensity” is about 0.36, and the highest 2% start at about 7.3. This excerpt belongs to a sample that is enriched for the highest values.

molecular target: T1, HNF4alpha8 (COS-7 nuclear extract) (Homo sapiens, UniProt P41235-5 1-452); assay: protein-binding microarray; COS-7 nuclear extract on double-stranded Agilent 4x180k PBM; binding buffer, salt, pH and temperature not given in the material; high values mean tight binding; details: chain copies: 2; label: 3' end of strand 1 on the slide; dsDNA, one strand shown
T1 sequence: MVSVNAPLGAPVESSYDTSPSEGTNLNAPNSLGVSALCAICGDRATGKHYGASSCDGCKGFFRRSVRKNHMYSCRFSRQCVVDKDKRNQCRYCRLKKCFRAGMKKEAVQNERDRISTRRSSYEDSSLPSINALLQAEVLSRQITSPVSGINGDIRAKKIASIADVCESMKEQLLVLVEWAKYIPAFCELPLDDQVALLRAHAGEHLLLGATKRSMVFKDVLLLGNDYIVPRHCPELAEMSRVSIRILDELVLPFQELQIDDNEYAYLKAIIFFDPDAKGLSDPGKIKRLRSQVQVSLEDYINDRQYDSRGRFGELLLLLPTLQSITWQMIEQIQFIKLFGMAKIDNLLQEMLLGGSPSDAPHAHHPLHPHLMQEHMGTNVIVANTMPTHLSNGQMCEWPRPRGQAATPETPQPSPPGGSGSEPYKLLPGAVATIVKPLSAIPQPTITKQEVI
Method in brief: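 Binding signal was defined as the normalized, background-corrected gProcessedSignal reported by Agilent software. It came from nuclear extracts of COS-7 cells transiently transfected with a human HNF4α isoform expression vector, applied to a custom Agilent SurePrint G3 4x180k array. That array held ~44,000 test sequences in quadruplicate as double-stranded ~60-nt oligonucleotides, and bound HNF4α was imaged at 2-µm resolution on an Agilent G2565CA scanner.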

| Sequence | binding signal |
| --- | --- |
| CCGTCCTGTCCTGGACTTTCCTTTGTTGGGGCCTAGGGAGATTAGAGTATCGGTCGA | 2.84 log2 normalized intensity |
| GCCATGGACTGCTGACCTTTGAACCCTGAGGCCTAGGGAGATTAGAGTATCGGTCGA | 10.3 log2 normalized intensity |
| ATCCCGTGGACTTTGCCTGCCCATCCCGTGGCCTAGGGAGATTAGAGTATCGGTCGA | 4.23 log2 normalized intensity |
| CCCATCGACCTTTGCTCCCGACTCTGAGGCGCCTAGGGAGATTAGAGTATCGGTCGA | 5.95 log2 normalized intensity |
| CCCTGACCAAGGGTCATGCTGGTCTCCTTGGCCTAGGGAGATTAGAGTATCGGTCGA | 2.46 log2 normalized intensity |
| CACATGCTATTATTTTCCATCAGTGGACTTGCCTAGGGAGATTAGAGTATCGGTCGA | 3.95 log2 normalized intensity |
| CTGGTGTAGTGGGGAGGGCATGGACTTTGGGCCTAGGGAGATTAGAGTATCGGTCGA | 6.38 log2 normalized intensity |
| TGGCTGGCGGCTAGTGTACAGGTGACCTTTGCCTAGGGAGATTAGAGTATCGGTCGA | 7.84 log2 normalized intensity |
| CCACTTTGAATCAGGAGAGCATCTGAGTGTGCCTAGGGAGATTAGAGTATCGGTCGA | 0.742 log2 normalized intensity |
| TGGTTTTCCAATCTGGTGAAAGATGATGAGGCCTAGGGAGATTAGAGTATCGGTCGA | 0.365 log2 normalized intensity |
| AGGAGATGTGGTGGACTTTAACGACCTTTGGCCTAGGGAGATTAGAGTATCGGTCGA | 5.28 log2 normalized intensity |
| GGCGGCTAGTGTACAGGTGACCTTTGGAATGCCTAGGGAGATTAGAGTATCGGTCGA | 9.41 log2 normalized intensity |
| AGCAGATGGCCAGCCTTTGGACTTTGAACTGCCTAGGGAGATTAGAGTATCGGTCGA | 11.2 log2 normalized intensity |
| ATGTGGTCAAAACTTTGTTTGAGTTCCAAAGCCTAGGGAGATTAGAGTATCGGTCGA | 1.01 log2 normalized intensity |
| GCAACCTTTGCTCTCCCTCCTCTCTGAGCAGCCTAGGGAGATTAGAGTATCGGTCGA | 2.28 log2 normalized intensity |
| CTGAAGAATTTGGACTTTGCACTAAAAGCCGCCTAGGGAGATTAGAGTATCGGTCGA | 7.57 log2 normalized intensity |
| GGGTATGAATTTAACCTTTGCTCTCTGAAAGCCTAGGGAGATTAGAGTATCGGTCGA | 6.63 log2 normalized intensity |
| CAGGGGTCATCAGATAGATGGTCAGTGAACGCCTAGGGAGATTAGAGTATCGGTCGA | 1.88 log2 normalized intensity |
| ACACACAATAAGGACTTTGGACCGTCTTGTGCCTAGGGAGATTAGAGTATCGGTCGA | 8.19 log2 normalized intensity |
| TTCAGAAGACTTCCTGGCCTCTCTGCAAATGCCTAGGGAGATTAGAGTATCGGTCGA | -0.39 log2 normalized intensity |
| ACCTTTATCTGATCAGAAATGTTTGGAATTGCCTAGGGAGATTAGAGTATCGGTCGA | 1.84 log2 normalized intensity |
| AGCATATTTGGCCACATCCTGTCTCCTTTAGCCTAGGGAGATTAGAGTATCGGTCGA | 1.11 log2 normalized intensity |

| Sequence | binding signal |
| --- | --- |
| GTTGGACTTTGGACCTTTGTGTGTGTGTGTGCCTAGGGAGATTAGAGTATCGGTCGA | 8.31 log2 normalized intensity |
| TACAGGCGTGAGCCACCGCGCCCCGCCCCCGCCTAGGGAGATTAGAGTATCGGTCGA | 6.17 log2 normalized intensity |
| CTGCTGGTTTTTGTCAAAGATAGTTGTAGTGCCTAGGGAGATTAGAGTATCGGTCGA | 1.62 log2 normalized intensity |
| CCTGCCTCTCCTCTGAGCTTCATCCTGACCGCCTAGGGAGATTAGAGTATCGGTCGA | 1.7 log2 normalized intensity |
| TCAGATGAGACTTTGGACTTTTGAACTAAGGCCTAGGGAGATTAGAGTATCGGTCGA | 7.23 log2 normalized intensity |
| GTTTTACAAACACAATGGAAGGCTGTATGTGCCTAGGGAGATTAGAGTATCGGTCGA | 0.119 log2 normalized intensity |
| TTACCGGTGTGACTTTGGTTGGATTTCTTGGCCTAGGGAGATTAGAGTATCGGTCGA | 1.56 log2 normalized intensity |
| ATGAGATACCCATTCACATGACCTTTGTCCGCCTAGGGAGATTAGAGTATCGGTCGA | 8.96 log2 normalized intensity |
| GAGTTATCTTCCTCCCCCCTTGGCTACATGGCCTAGGGAGATTAGAGTATCGGTCGA | 4.15 log2 normalized intensity |
| GTCAAAAGGTGTATGTGGACTTTCAACTGCGCCTAGGGAGATTAGAGTATCGGTCGA | 6.13 log2 normalized intensity |
| ATGACCTTTGAGCAATAGGAAATGGGAGGGGCCTAGGGAGATTAGAGTATCGGTCGA | 3.35 log2 normalized intensity |
| TCAGGAGCCCCACAGAGCAAAGGTCATGCAGCCTAGGGAGATTAGAGTATCGGTCGA | 6.34 log2 normalized intensity |
| CCCTGGTCTCTCTTACCCAACCAAAAACAAGCCTAGGGAGATTAGAGTATCGGTCGA | 3.38 log2 normalized intensity |
| CATACCAGGTGTAAAGTCTGGCATACAGGGGCCTAGGGAGATTAGAGTATCGGTCGA | 0.00259 log2 normalized intensity |
| TGTGACAGAAGTCATGTCTCATTGCCCCTTGCCTAGGGAGATTAGAGTATCGGTCGA | 4.58 log2 normalized intensity |
| ACATGACCTTTGTCCGTTCCTGCCTGGAGCGCCTAGGGAGATTAGAGTATCGGTCGA | 5.37 log2 normalized intensity |
| CCTCCTGTGGTAATAAGTTGGTGGACGCTGGCCTAGGGAGATTAGAGTATCGGTCGA | 1.13 log2 normalized intensity |
| TACTGAAAATGACCTTTGTTCCCTGCACTTGCCTAGGGAGATTAGAGTATCGGTCGA | 7.89 log2 normalized intensity |
| AGGGTCTTTGCAACTGTGTGTGGCCTGCACGCCTAGGGAGATTAGAGTATCGGTCGA | 1.53 log2 normalized intensity |
| CTTTGAAATGTCCTGAGTGATTGTAGTGTCGCCTAGGGAGATTAGAGTATCGGTCGA | 1.86 log2 normalized intensity |
| ATTCCCTCCAGCAGGGGATGCCCTTTGACCGCCTAGGGAGATTAGAGTATCGGTCGA | 9.35 log2 normalized intensity |
